# The source made the active and inactive calls. Unless noted, the rule behind the calls is not given here.
# Columns and labels:
# [1] = HepG2 liver cancer cell viability effects, profiling panel, resazurin fluorescence, 24 h, PK04 Diversity Set (AID 1172); conditions: higher = more signal
# [2] = basal S. cerevisiae growth modulation, no modifier, primary screen, OD600, strain BY4716, 24 h, basal condition (AID 1173); conditions: OD600, 24 h, higher = more signal, called active from +8 up or from −8 down
# [3] = MM1S myeloma cell viability, profiling panel, resazurin fluorescence, basal, 24 h, PK04 Diversity Set (AID 1174); conditions: higher = more signal, called active from +8 up or from −8 down;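 note: MM1S multiple myeloma cell line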
# [4] = molecular target: Dihydroorotate dehydrogenase (quinone), mitochondrial (Plasmodium falciparum (isolate 3D7)) (UniProt Q08210); test: PfDHODH enzyme inhibitors, primary screen, biochemical, C-terminal His tag, absorbance 600 nm (AID 1175); conditions: DCIP absorbance 600 nm, higher = more signal, called active from +8 up or from −8 down;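 note: recombinant parasite enzyme with a five histidine tag at its C terminus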
# Dihydroorotate dehydrogenase (quinone), mitochondrial (Plasmodium falciparum (isolate 3D7)), sequence (Q08210 whole entry, looked up): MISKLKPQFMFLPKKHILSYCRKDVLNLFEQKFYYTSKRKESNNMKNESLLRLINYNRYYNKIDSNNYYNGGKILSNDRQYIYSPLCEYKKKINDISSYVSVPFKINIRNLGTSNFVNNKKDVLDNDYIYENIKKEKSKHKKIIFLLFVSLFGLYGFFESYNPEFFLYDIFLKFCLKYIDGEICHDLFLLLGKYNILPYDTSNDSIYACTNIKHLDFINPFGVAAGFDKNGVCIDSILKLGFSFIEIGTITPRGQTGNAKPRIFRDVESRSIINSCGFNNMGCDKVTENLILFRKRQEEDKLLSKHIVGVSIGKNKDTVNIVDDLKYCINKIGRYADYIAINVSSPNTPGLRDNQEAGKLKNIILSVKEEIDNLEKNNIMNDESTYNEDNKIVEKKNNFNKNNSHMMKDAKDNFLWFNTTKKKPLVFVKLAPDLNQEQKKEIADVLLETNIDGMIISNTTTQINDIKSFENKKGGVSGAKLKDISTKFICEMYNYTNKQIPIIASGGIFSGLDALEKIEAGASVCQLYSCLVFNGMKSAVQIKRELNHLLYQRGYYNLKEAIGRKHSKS
# [5] = P. aeruginosa biofilm formation inhibitors, primary screen, strain PAO1, LB-PBS medium, absorbance 600 nm (AID 1176); conditions: P. aeruginosa PAO1 growth/biofilm, A600, 12 h; higher = more signal
# [6] = S. cerevisiae RM11-1a growth modifiers, primary screen, strain RM11-1a, OD600, basal, 24 h (AID 1177); conditions: OD600, 24 h, higher = more signal, called active from +8 up or from −8 down;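 note: cultures grown under basal conditions with no added stressor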
# [7] = E. coli acrAB mutant growth effects, primary screen, E. coli filamentation inducers, strain DRC39, OD650, 24 h (AID 1178); conditions: higher = more signal, called active from +8 up or from −8 down;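 note: growth measured as culture turbidity by optical density at 650 nm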
# [8] = E. coli acrAB mutant growth effects, primary screen, E. coli filamentation inducers, strain DRC39, OD650, 48 h (AID 1179);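 note: screen aims at cell division blockers that make cells filament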; conditions: E. coli DRC39 delta-acrAB growth, higher = more signal, called active from +8 up or from −8 down
# [9] = RPMI8226 myeloma cell viability, profiling panel, resazurin fluorescence, basal, 24 h, PK04 Diversity Set (AID 1180); conditions: higher = more signal;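 note: RPMI8826 multiple myeloma cell line at 5000 cells per well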
# [10] = molecular target: E3 ubiquitin-protein ligase XIAP (Homo sapiens) (UniProt P98170); test: XIAP binders, primary screen, biophysical, small-molecule microarray, fluorescence 635 nm (AID 1181); conditions: small-molecule microarray binding, higher = more signal;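 note: score merges 667 nm emission and signal to noise over triplicate slides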
# E3 ubiquitin-protein ligase XIAP (Homo sapiens), sequence (P98170 whole entry, looked up): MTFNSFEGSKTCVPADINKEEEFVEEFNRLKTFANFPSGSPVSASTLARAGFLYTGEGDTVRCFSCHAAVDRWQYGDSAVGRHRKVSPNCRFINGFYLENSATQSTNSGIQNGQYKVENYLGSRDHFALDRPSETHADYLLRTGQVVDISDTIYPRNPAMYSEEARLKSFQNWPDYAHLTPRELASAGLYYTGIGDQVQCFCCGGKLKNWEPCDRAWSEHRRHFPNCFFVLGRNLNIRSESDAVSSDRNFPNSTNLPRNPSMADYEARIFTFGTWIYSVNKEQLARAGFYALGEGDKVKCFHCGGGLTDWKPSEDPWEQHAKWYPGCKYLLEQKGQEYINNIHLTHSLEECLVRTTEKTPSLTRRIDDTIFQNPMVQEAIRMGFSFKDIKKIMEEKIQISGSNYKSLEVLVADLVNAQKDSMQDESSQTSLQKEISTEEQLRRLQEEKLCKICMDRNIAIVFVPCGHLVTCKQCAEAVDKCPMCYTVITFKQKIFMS
# [11] = test system: XIP peptide (Xip251-270) binding; test: small-molecule binders of XIP peptide, primary screen, biochemical, small-molecule microarray, fluorescence 635/667 nm, 0.1 µg/mL protein (AID 1182); conditions: fluorescent protein binding, 635 nm, higher = more signal, called active from +8 up or from −8 down
# [12] = test system: XIP peptide (Xip251-270); test: small-molecule binders of XIP peptide, primary screen, biochemical, small-molecule microarray, fluorescence 635/667 nm, 0.5 µg/mL protein (AID 1183); conditions: small-molecule microarray binding, fluorescence 635 nm; higher = more signal
# [13] = Plasmodium falciparum growth inhibition, primary screen, strain 3D7, DAPI fluorescence, 100 nL (AID 1184);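 note: parasites grown inside human red blood cells in medium with human serum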; conditions: P. falciparum 3D7 growth, 3 d, higher = more signal
# [14] = molecular target: Homeobox protein Hox-A13 (Mus musculus) (UniProt Q62424); test: inhibitors of HoxA13-DNA binding, primary screen, biochemical, fluorescence polarization, labeled oligonucleotide (AID 1185); conditions: 15 min, higher = more signal, called active from +8 up or from −8 down
# Homeobox protein Hox-A13 (Mus musculus), sequence (Q62424 whole entry, looked up): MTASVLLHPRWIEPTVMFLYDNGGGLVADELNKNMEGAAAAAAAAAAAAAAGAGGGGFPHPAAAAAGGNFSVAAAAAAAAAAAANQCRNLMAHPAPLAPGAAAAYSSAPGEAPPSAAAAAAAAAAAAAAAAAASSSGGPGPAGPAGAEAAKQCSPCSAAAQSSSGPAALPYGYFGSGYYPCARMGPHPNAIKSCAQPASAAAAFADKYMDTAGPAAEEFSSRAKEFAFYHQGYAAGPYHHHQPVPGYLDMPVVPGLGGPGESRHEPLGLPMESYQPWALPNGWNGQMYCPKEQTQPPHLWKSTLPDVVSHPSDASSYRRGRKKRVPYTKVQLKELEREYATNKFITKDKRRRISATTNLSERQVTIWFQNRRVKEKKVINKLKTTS
# [15] = inhibitors of hydroxyurea-induced Chk1 phosphorylation, primary screen, imaging, HeLa, phospho-Chk1 antibody, percent positive cells (AID 1186); conditions: hydroxyurea-induced phospho-Chk1 immunofluorescence imaging, higher = more signal
# [16] = inhibitors of hydroxyurea-induced Chk1 phosphorylation, primary screen, imaging, HeLa, phospho-Chk1 nuclear intensity (AID 1187); conditions: hydroxyurea-induced phospho-Chk1 immunofluorescence imaging, higher = more signal
Structure (SMILES),z-score [1],z-score [2],z-score [3],composite z-score [4],z-score [5],z-score [6],z-score [7],z-score [8],z-score [9],composite z-score [10],composite z-score [11],composite z-score [12],z-score [13],z-score [14],z-score [15],z-score [16]
COCCCNC(=O)[C@@H]1c2ccccc2C(=O)N(Cc2ccccc2)[C@H]1c1ccc(CO)cc1,0.0319,-0.141 (inactive),0.0771 (inactive),-0.62 (inactive),0.0993 (inactive),-0.575 (inactive),0.38 (inactive),0.0879 (inactive),0.279,-0.0663,-0.267 (inactive),0.401,0.207,-1.77 (inactive),-0.0813 (inactive),-0.452 (inactive)
CCN(CC)c1ccc(N2CC=CC34O[C@@H]5C=CCOC(=O)[C@@H]5[C@H]3C(=O)N(CCCCCCO)[C@@H]4C2=O)cc1 (stereo partly specified),1.35,-0.532 (inactive),1.27 (inactive),0.466 (inactive),-0.152 (inactive),-0.5 (inactive),0.918 (inactive),0.701 (inactive),1.45,0.212,1.07 (inactive),0.659,-0.897,-5.54 (inactive),0.234 (inactive),0.722 (inactive)
[N-]=[N+]=NCc1ccccc1[C@@H]1OC(c2ccc(OCCCO)cc2)=N[C@]1(CCS(=O)(=O)c1ccccc1)C(=O)N1CCOCC1,-0.0512,-0.26 (inactive),0.543 (inactive),-4.67 (inactive),0.19 (inactive),0.821 (inactive),2.84 (inactive),0.753 (inactive),1.05,0.0512,1.06 (inactive),0.712,-2.36,-1.69 (inactive),-0.535 (inactive),-0.137 (inactive)
C=CCNC(=O)[C@H]1[C@@H]2C(=O)O[C@@H](c3ccccc3)[C@@H](c3ccccc3)N2[C@@H](c2ccc(OCCO)cc2)[C@]12C(=O)Nc1ccc(C#CCC(C(=O)OC)C(=O)OC)cc12,0.47,1.62 (inactive),-0.447 (inactive),0.26 (inactive),2.63 (inactive),2.22 (inactive),0.634 (inactive),-0.115 (inactive),-2.64,0.0975,1.06 (inactive),0.635,-2.03,-2.29 (inactive),0.239 (inactive),0.514 (inactive)
C=C(CCCC)/C(=C/C[C@@H](OC(C)=O)c1cccc(OCCO)c1)c1cnc2ccccc2c1,-0.256,-0.236 (inactive),-0.657 (inactive),-3.06 (inactive),0.108 (inactive),0.647 (inactive),0.309 (inactive),-0.132 (inactive),0.418,-0.173,-0.276 (inactive),0.114,-2.99,-4.61 (inactive),-0.24 (inactive),-0.359 (inactive)
OCCCC1=CC(C2CC2)N(Cc2cccc(OC(F)(F)F)c2)CC1 (stereo unspecified),0.702,-1.85 (inactive),0.171 (inactive),-3.08 (inactive),-0.517 (inactive),0.345 (inactive),0.425 (inactive),0.327 (inactive),0.365,0.324,0.0736 (inactive),0.492,-1.76,-4.21 (inactive),-0.245 (inactive),0.143 (inactive)

# Source: PubChem BioAssay
